Screens deposited in PubChem by National Center for Advancing Translational Sciences (NCATS).
PLK1 PBD block = qHTS for Inhibitors of PLK1-PDB (polo-like kinase 1 - polo-box domain): Primary Screen. Plk1 PBD binding of FITC phosphopeptide, fluorescence polarization. Potency, µM, inactives show max response, negative = inhibition, actives largely listed as inhibitors. actives 2.8% (n = 360,000); also: series mostly up to about 57 µM; nearly all actives have a fitted effect of over 65% in size
Gal4-VP16 FLuc = VP16 counterscreen qHTS for inhibitors of ROR gamma transcriptional activity. Drosophila S2 Gal4-VP16 UAS-luciferase, luminescence, 20 h. Potency, µM (highest dose often 53.6 µM), inactives show at the top dose activity, negative = inhibition, hits mostly inhibitors. actives 3.5% (n = 310,000);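 also: Gal4-VP16 expression switched on by copper sulfate through the metallothionein promoter; nearly all actives have a fitted effect of over 50% in size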
Sfp PPTase inh = qHTS Assay for Inhibitors of Bacillus subtilis Sfp phosphopantetheinyl transferase (PPTase). 4'-phosphopantetheinyl transferase ffp (Bacillus subtilis), Q9F4F7. Potency, µM, without a hit: largest response in the series, negative = inhibition, hits mostly inhibitors. Biochemical Sfp PPTase activity, qHTS. actives 3.5% (n = 310,000);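 also: the enzyme is Sfp with the accession as filed and its product quenches rhodamine fluorescence; 0% = enzyme reaction without inhibitor and -100% = no enzyme wells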
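Fluorescence-quenching assay: 15 nM Sfp-PPTase preincubated 15 min at room temperature with compound, then 5 uM rhodamine-CoA and 12.5 uM BHQ-2-labelled YbbR peptide added. Fluorescence (ex 525/em 598 nm) read at start and after 30 min; difference gives rate.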
RORg inh = qHTS for inhibitors of ROR gamma transcriptional activity. Drosophila S2 Gal4-RORgamma UAS-luciferase reporter, 20 h. Potency, µM (top dose mostly 53.6 µM), for the others: top-dose activity change, negative = inhibition, hits mostly inhibitors. actives 5.4% (n = 310,000). AID 2551, 2010; also: nearly all actives have a fitted effect of over 60% in size
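Stably transfected Drosophila Schneider cells are the test system, with ROR gamma fused to Gal4 and luciferase under UAS control; luminescence is read after 20 hr of 700 uM copper sulfate induction at ambient temperature.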
ALDH1A1 inh = qHTS Assay for Inhibitors of Aldehyde Dehydrogenase 1 (ALDH1A1); actives 7.3% (n = 220,000); Potency, µM (top dose mostly 75.3 µM), inactives show at the top dose activity, negative = inhibition, most hits filed as inhibitors; Aldehyde dehydrogenase 1A1 (Homo sapiens), P00352; Purified ALDH1A1, NADH fluorescence, propionaldehyde substrate; AID 1030, 2008; active = well fitted inhibition curve with a large enough effect, not every such curve was filed as active; inconclusive = small, poorly fitted or top-dose-only effect, or another doubt; inactive = no such curve, though single readings can be large or run the other way;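 also: plate controls were no enzyme wells and a reference inhibitor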
Target sequence (P00352 whole entry, looked up): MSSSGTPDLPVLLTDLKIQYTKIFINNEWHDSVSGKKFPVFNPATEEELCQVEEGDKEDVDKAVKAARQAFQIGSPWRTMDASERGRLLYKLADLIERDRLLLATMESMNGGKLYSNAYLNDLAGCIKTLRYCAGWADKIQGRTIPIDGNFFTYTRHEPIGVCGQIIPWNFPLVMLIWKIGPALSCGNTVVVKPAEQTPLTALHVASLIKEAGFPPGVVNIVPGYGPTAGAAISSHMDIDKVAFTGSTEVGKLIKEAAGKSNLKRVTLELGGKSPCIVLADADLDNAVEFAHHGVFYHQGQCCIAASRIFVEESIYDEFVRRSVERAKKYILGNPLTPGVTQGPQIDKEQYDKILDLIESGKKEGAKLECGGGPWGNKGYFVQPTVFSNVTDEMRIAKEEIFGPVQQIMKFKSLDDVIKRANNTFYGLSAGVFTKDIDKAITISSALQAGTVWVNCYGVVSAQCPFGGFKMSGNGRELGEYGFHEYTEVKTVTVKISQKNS
Numbers without * were called inactive; ? = inconclusive; · = no result shown; [ ] = another dose, or the depositor's remark. Sampled rows, rich in hits. Any-hit rate of the full collection: about 12%. Unless noted, calls follow the shape of the dose curve; as a rule, active = well fitted curve in the direction sought with a large enough effect; inconclusive = small, poorly fitted or top-dose-only effect, or another doubt; inactive = no such curve, though single readings can be large; an effect the other way counts as inactive or inconclusive. Unless noted, % is scaled to controls: 0 for no effect and ±100 for the full control effect; potency is read from the fitted curve at half-maximal effect.

SMILES | PLK1 PBD block | Gal4-VP16 FLuc | Sfp PPTase inh | RORg inh | ALDH1A1 inh
Cn1c(=O)[nH]c(=O)c2c1nc(Br)n2Cc1ccc(Cl)cc1 | 2% | · | · | · | ·
CCSc1ncc(/C=N/Nc2ccccc2)n1C | 7.5µM* | ? | -1% | ? | ?
O=C(NC(N1CCOCC1)C(Cl)(Cl)Cl)c1ccccc1Cl (configuration not stated) | 6% | 1% | -7% | 1% | 4%
COc1ccc(/C=N/NC2=NS(=O)(=O)c3ccccc32)cc1OC | -2% | -6% | -4% | -39% | ·
CCNC(=O)C1CCCN(C(=O)Cc2cccs2)CC1 (configuration not stated) | -5% | · | · | · | ·
Brc1ccc(N=Nc2ccc3ccccc3n2)cc1 | -3% | 0.45µM* | ? | 0.11µM* | 12%
N#CCCSC(=S)[C@H]1CCCC1=N | · | · | · | · | 4%[13.5 µM]
Cc1ccc(-c2ccc(/C=N/c3ncn[nH]3)o2)cc1Cl | -6% | ? | 56µM* | 15% | ?
CCN(CC)S(=O)(=O)c1ccc(C(=O)OCC(=O)Nc2sc3c(c2C#N)CCCCC3)cc1 | -7% | 0% | ? | 33% | ?
CCOc1ccc(S(=O)(=O)Nc2ccccn2)c2ccccc12 | -6% | -6% | 15% | 19% | ?
CC(Oc1ccc(Cl)cc1)C(=O)N/N=C/c1ccsc1 (configuration not stated) | -27% | ? | -2% | 11µM* | ?
COc1ccc(CCNC(=S)Nc2cc(C)cc(C)c2)cc1 | -11% | 13µM* | 4% | 7.1µM* | -1%
Cc1cccc(N2C(=O)c3ccc(C(=O)Nc4ccccn4)cc3C2=O)c1 | -4% | -4% | 14% | -16% | ·
Cc1ccc(O)c(C(=O)c2cc(C#N)c(=O)n(CC3CCCO3)c2)c1 (configuration not stated) | -10% | 0% | -4% | 3% | ?
NC(=O)C[C@H](N)C(N)=O | · | · | · | · | 0%[13.5 µM]
COc1ccc(CCNC(=S)N2CCC(C(N)=O)CC2)cc1 | 34µM* | 1% | 56µM* | -14% | ·
O=[N+]([O-])c1cccc(-c2nc(N3CCOCC3)c3ccccc3n2)c1 | · | -9% | -9% | 11% | 7.9µM*
CCc1c(O)nc(SCc2nc3ccccc3c(=O)[nH]2)[nH]c1=O | -10% | 20% | -18% | -13% | -5%
C=CCN1C(=O)/C(=C\C=C2\N(C)c3ccccc3C2(C)C)SC1=S | ? | -6% | -16% | -13% | -2%
CCOC(=O)CSC1=C(C#N)C(=O)NC(c2ccc(OC)c(OC)c2)S1 (configuration not stated) | 12µM* | 0% | 40µM* | -9% | ?
Cc1ccc(C(=O)NC(=S)N(C)C2CCCCC2)cc1 | 2% | 3.2µM* | -1% | 2.2µM* | ·
O=C(O)[C@H](Cc1ccccc1)NC(=O)N1CCCCCC1 | 2% | -7% | 10% | 24% | ·
C=CCn1nnnc1SCC(=O)Nc1cccc(C(F)(F)F)c1 | -3% | -8% | 4% | 0% | ·
COc1ccc(NC(=O)CSc2nnc(Cc3cccs3)n2-c2ccc(C)cc2)cc1 | -4% | 11% | 6% | 22% | 16µM*
S=C(NCCCN1CCOCC1)NCCCN1CCOCC1 | 5.3µM* | -15% | 7.1µM* | -15% | 2%
CCN(CC)S(=O)(=O)c1cccc(C(=O)N/N=C/c2ccccn2)c1 | 2% | ? | ? | 8.9µM* | ?
